Experimental data taken from PMC7862700, “An all-to-all approach to the identification of sequence-specific readers for epigenetic DNA modifications on cytosine”.

Experiments:
Assay in all cases: DAPPL (digital affinity profiling via proximity ligation, sequencing); 10 mM Tris-HCl pH 7.5, 50 mM NaCl, 1 mM DTT, 4% glycerol, room temperature, 30 min; GST-TFs on glutathione beads, 16-mer random dsDNA library, 0.1% formaldehyde crosslink after washing; high values mean tight binding
[1] = target: T1, FEV (Homo sapiens, UniProt Q99581 1-238); settings: protein: recombinant; tags: N-terminal GST; dsDNA, one strand shown
T1 sequence: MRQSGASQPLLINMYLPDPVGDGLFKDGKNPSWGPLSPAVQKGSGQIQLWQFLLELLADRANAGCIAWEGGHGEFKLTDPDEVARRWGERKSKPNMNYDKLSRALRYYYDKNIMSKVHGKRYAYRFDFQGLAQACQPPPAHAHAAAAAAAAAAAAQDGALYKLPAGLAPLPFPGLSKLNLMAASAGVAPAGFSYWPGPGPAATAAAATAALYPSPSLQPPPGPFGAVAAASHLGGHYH
Summary of the method: (§1)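 Sequencing on an Illumina NextSeq500 followed washing, crosslinking with 0.1% formaldehyde, proximity ligation (BsaI/T4 ligase, 1 h, 37 °C) and PCR amplification of pools that had been incubated for 30 min at room temperature with 200 nmole of a random double-stranded 16-mer DNA library in Tris/NaCl/DTT/glycerol buffer. Each pool held DNA-barcoded human transcription factors, expressed in yeast as GST fusions and captured on glutathione beads, plus a tag-only sample. Binding signal is a hexamer's read frequency for a factor divided by its frequency in the tag-only sample.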

[2] = target: ETV5 (Homo sapiens, UniProt P41161 1-510); settings: protein: recombinant; tags: N-terminal GST; dsDNA, one strand shown
Summary of the method: as §1

[3] = target: HSF1 (Homo sapiens, UniProt Q00613 1-529); settings: protein: recombinant; tags: N-terminal GST; chain copies: 3; dsDNA, one strand shown
Summary of the method: as §1

[4] = target: T2, SPIC (Homo sapiens, UniProt Q8N5J4 1-248); settings: protein: recombinant; tags: N-terminal GST; dsDNA, one strand shown
T2 sequence: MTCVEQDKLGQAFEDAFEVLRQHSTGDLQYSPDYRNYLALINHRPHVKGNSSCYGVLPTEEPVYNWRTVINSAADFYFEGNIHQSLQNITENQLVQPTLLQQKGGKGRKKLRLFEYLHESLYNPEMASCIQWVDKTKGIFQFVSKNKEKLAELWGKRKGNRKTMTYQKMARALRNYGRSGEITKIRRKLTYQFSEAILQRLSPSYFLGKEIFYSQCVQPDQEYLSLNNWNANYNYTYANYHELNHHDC
Summary of the method: as §1

[5] = target: ELF4 (Homo sapiens, UniProt Q99607 1-663); settings: protein: recombinant; tags: N-terminal GST; dsDNA, one strand shown
Summary of the method: as §1

[6] = target: T3, ELK4 (Homo sapiens, UniProt P28324-2 1-405); settings: protein: recombinant; tags: N-terminal GST; dsDNA, one strand shown
T3 sequence: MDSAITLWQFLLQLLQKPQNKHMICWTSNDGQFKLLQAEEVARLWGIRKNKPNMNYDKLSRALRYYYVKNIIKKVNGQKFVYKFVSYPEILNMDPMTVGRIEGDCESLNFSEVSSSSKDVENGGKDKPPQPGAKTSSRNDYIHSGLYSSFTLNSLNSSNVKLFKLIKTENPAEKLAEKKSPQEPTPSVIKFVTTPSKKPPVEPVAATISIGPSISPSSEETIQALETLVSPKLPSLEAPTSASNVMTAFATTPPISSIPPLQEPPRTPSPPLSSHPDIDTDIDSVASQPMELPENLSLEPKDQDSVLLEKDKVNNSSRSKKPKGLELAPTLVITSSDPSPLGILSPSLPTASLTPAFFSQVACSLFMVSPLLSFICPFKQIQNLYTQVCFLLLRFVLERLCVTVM
Summary of the method: as §1

[7] = target: T4, ETV2 (Homo sapiens, UniProt O00321 1-342); settings: protein: recombinant; tags: N-terminal GST; dsDNA, one strand shown
T4 sequence: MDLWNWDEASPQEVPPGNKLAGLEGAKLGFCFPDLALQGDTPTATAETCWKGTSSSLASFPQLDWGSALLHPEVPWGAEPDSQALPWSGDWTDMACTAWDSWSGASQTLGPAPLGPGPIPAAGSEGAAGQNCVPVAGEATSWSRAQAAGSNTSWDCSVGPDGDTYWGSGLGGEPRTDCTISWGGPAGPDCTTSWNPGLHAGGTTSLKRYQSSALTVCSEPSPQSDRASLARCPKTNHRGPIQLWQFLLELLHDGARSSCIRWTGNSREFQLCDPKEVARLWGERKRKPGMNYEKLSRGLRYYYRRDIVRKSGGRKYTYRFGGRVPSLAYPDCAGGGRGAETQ
Summary of the method: as §1

[8] = target: T5, ELF3 (Homo sapiens, UniProt P78545 1-371); settings: protein: recombinant; tags: N-terminal GST; dsDNA, one strand shown
T5 sequence: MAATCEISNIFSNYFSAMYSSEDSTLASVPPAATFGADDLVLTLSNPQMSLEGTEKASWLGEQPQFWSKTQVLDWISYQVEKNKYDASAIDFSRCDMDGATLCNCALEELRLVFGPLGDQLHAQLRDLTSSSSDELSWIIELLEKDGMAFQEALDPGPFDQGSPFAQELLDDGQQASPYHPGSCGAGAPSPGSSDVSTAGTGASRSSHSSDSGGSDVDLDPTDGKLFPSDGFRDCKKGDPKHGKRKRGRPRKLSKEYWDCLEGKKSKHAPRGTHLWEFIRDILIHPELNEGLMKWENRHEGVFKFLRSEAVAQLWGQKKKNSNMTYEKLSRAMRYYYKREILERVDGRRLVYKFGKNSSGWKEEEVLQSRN
Summary of the method: as §1

[9] = target: ETV1 (Homo sapiens, UniProt P50549 1-477); settings: protein: recombinant; tags: N-terminal GST; dsDNA, one strand shown
Summary of the method: as §1

[10] = target: T6, ERF (Homo sapiens, UniProt P50548 1-548); settings: protein: recombinant; tags: N-terminal GST; dsDNA, one strand shown
T6 sequence: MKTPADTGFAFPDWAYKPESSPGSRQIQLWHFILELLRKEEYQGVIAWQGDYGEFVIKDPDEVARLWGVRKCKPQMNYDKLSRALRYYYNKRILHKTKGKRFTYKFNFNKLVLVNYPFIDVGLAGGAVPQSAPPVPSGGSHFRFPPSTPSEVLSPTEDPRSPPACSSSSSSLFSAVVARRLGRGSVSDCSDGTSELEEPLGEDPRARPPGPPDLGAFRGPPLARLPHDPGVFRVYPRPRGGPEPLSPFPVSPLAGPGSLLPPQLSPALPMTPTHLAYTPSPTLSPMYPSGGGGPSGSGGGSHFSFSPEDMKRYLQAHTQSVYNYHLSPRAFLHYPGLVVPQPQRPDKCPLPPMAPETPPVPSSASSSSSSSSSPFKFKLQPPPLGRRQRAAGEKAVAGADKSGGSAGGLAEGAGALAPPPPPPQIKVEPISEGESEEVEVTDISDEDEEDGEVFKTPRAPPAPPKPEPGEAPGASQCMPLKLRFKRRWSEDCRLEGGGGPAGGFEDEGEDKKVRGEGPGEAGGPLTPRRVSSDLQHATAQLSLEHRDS
Summary of the method: as §1

[11] = target: T7, ETV3L (Homo sapiens, UniProt Q6ZN32 1-361); settings: protein: recombinant; tags: N-terminal GST; dsDNA, one strand shown
T7 sequence: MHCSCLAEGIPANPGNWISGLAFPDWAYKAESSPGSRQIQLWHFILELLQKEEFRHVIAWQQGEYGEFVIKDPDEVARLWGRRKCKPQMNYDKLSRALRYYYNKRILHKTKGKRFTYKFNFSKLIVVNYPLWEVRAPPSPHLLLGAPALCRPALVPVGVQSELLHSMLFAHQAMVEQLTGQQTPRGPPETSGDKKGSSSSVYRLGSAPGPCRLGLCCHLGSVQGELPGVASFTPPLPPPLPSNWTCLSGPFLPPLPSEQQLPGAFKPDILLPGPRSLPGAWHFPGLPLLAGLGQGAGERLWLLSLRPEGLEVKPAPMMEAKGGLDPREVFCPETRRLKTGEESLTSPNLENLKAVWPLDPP
Summary of the method: as §1

[12] = target: T8, ETS2 (Homo sapiens, UniProt P15036 1-469); settings: protein: recombinant; tags: N-terminal GST; dsDNA, one strand shown
T8 sequence: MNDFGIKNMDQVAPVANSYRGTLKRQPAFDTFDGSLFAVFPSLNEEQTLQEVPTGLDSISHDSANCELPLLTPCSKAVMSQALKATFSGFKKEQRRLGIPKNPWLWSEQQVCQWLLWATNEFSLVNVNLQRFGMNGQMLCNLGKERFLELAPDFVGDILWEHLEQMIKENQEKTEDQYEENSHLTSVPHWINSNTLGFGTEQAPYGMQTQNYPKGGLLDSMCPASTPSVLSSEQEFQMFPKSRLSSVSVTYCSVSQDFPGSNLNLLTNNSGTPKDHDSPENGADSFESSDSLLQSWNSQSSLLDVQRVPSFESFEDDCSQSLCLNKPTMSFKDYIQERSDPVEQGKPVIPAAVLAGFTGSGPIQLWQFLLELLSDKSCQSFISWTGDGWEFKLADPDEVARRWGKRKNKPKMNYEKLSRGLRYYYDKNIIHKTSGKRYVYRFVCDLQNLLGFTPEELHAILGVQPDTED
Summary of the method: as §1

[13] = target: T9, SPDEF (Homo sapiens, UniProt O95238 1-335); settings: protein: recombinant; tags: N-terminal GST; dsDNA, one strand shown
T9 sequence: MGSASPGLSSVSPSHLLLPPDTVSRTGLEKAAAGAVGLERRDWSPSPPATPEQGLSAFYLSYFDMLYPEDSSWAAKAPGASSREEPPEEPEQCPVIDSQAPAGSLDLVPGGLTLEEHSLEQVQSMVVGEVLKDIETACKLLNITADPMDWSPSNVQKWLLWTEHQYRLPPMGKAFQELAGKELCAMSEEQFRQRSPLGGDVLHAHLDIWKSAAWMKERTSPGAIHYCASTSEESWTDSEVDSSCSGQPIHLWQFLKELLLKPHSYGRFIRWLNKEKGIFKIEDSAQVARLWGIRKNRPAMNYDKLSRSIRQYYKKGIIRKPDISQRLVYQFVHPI
Summary of the method: as §1

[14] = target: T10, ETV7 (Homo sapiens, UniProt Q9Y603 1-341); settings: protein: recombinant; tags: N-terminal GST; dsDNA, one strand shown
T10 sequence: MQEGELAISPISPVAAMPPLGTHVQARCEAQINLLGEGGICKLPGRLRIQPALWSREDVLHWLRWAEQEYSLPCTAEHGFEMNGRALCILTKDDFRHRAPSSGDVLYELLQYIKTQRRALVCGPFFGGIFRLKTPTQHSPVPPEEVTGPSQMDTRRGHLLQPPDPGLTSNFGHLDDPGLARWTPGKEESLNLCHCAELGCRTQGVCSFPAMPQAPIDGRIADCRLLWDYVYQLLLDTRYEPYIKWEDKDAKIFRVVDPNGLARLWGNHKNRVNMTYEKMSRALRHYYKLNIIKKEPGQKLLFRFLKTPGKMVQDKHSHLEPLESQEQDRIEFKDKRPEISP
Summary of the method: as §1

[15] = target: T11, ELF5 (Homo sapiens, UniProt Q9UKW6-2 1-255); settings: protein: recombinant; tags: N-terminal GST; dsDNA, one strand shown
T11 sequence: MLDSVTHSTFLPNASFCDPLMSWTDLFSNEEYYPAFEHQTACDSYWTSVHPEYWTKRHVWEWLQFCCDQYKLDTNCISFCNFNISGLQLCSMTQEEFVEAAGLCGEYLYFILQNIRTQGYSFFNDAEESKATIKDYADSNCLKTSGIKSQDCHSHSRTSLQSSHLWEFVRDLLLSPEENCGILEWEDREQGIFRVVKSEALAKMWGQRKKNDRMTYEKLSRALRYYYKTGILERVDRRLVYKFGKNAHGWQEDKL
Summary of the method: as §1

[16] = target: T12, ETV3 (Homo sapiens, UniProt P41162-2 1-143); settings: protein: recombinant; tags: N-terminal GST; dsDNA, one strand shown
T12 sequence: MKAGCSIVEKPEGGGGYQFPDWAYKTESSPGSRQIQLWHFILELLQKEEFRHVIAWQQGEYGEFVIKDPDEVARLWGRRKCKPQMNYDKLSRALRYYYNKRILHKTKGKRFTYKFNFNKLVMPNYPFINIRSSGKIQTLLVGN
Summary of the method: as §1

[17] = target: ETV6 (Homo sapiens, UniProt P41212 1-452); settings: protein: recombinant; tags: N-terminal GST; dsDNA, one strand shown
Summary of the method: as §1

ETV1, sequence (P50549 whole entry): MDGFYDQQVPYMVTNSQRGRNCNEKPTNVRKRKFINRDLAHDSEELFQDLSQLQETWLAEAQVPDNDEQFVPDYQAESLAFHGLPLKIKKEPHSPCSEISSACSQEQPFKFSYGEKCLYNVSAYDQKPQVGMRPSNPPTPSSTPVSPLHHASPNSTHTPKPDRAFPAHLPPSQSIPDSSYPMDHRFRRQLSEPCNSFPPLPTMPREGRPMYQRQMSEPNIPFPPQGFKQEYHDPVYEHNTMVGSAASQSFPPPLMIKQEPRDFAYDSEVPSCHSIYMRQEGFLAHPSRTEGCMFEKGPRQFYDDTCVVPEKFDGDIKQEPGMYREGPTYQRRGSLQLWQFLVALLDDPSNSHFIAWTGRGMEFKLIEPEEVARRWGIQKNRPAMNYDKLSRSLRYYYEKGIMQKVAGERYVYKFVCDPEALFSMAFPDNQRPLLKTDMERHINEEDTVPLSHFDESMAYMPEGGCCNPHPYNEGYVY
ETV5, sequence (P41161 whole entry): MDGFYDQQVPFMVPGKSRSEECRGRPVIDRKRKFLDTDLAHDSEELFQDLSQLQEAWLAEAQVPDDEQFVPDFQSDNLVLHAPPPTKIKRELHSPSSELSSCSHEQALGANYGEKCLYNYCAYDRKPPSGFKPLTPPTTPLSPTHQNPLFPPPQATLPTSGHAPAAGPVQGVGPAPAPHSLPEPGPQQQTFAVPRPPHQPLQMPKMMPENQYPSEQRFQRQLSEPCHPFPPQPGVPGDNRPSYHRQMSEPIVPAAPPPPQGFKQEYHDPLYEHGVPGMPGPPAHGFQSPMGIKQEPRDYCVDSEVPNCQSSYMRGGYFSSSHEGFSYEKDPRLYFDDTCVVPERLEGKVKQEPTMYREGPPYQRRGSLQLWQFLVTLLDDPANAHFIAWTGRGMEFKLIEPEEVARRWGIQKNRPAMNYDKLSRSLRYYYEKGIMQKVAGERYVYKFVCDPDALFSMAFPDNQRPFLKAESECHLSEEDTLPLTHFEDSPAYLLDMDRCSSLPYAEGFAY
ELF4, sequence (Q99607 whole entry): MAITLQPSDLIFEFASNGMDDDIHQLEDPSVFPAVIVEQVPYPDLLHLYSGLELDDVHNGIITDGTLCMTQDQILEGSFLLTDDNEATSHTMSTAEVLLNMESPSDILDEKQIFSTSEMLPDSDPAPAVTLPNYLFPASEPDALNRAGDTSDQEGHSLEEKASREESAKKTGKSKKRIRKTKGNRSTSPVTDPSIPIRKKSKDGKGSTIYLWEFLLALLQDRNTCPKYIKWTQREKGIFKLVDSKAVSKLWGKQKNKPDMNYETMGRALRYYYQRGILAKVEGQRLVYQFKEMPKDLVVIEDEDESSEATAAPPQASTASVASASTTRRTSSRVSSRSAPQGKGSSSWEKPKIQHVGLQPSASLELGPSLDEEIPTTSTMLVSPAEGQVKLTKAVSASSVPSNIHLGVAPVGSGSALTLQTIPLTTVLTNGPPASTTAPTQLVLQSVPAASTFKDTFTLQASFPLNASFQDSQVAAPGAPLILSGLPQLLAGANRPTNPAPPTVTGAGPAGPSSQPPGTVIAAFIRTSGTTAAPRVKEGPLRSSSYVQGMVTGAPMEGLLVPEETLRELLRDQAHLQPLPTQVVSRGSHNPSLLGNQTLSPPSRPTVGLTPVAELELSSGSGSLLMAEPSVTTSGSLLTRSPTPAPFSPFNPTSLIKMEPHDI
HSF1, sequence (Q00613 whole entry): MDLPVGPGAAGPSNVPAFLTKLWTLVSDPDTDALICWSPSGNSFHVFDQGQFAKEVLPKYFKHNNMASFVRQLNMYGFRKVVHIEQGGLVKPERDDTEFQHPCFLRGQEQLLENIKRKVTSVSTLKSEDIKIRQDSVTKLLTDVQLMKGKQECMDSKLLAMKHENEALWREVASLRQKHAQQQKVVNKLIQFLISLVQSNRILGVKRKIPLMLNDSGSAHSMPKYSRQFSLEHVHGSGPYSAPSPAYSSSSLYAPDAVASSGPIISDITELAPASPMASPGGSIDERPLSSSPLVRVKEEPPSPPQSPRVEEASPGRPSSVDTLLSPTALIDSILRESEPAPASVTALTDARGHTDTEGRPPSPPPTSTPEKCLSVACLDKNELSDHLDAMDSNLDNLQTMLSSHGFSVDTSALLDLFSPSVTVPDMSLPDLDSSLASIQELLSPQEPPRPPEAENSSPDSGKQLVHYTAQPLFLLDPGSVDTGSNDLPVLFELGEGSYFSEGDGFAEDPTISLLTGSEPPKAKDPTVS
ETV6, sequence (P41212 whole entry): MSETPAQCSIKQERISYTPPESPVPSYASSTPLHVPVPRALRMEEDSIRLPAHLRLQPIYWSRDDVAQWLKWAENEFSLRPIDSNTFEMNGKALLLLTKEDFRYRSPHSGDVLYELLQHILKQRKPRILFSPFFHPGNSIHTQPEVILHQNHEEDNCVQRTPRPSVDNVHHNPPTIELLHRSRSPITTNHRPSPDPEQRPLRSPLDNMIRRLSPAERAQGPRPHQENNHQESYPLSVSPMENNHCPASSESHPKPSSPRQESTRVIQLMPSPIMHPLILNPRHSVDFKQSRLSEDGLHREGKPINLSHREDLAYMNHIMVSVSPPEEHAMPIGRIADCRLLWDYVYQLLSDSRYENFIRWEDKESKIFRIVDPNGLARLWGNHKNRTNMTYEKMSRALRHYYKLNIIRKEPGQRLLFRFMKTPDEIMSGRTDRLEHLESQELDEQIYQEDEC

AGTTCC
binding signal [1]: 1.96 fold enrichment (6-mer frequency, TF over GST control)
binding signal [2]: 2.29 fold enrichment (6-mer frequency, TF over GST control)
binding signal [3]: 1.34 fold enrichment (6-mer frequency, TF over GST control)
binding signal [4]: 2.42 fold enrichment (6-mer frequency, TF over GST control)
binding signal [5]: 1.97 fold enrichment (6-mer frequency, TF over GST control)
binding signal [6]: 1.98 fold enrichment (6-mer frequency, TF over GST control)
binding signal [7]: 1.88 fold enrichment (6-mer frequency, TF over GST control)
binding signal [8]: 2.05 fold enrichment (6-mer frequency, TF over GST control)
binding signal [9]: 2.21 fold enrichment (6-mer frequency, TF over GST control)
binding signal [10]: 1.73 fold enrichment (6-mer frequency, TF over GST control)
binding signal [11]: 2.15 fold enrichment (6-mer frequency, TF over GST control)
binding signal [12]: 2.17 fold enrichment (6-mer frequency, TF over GST control)
binding signal [13]: 2.56 fold enrichment (6-mer frequency, TF over GST control)
binding signal [14]: 1.94 fold enrichment (6-mer frequency, TF over GST control)
binding signal [15]: 2.79 fold enrichment (6-mer frequency, TF over GST control)
binding signal [16]: 2.38 fold enrichment (6-mer frequency, TF over GST control)
binding signal [17]: 2.17 fold enrichment (6-mer frequency, TF over GST control)
